# Laboratory results taken from PubChem BioAssay.
# Values without a mark were called inactive. Activity calls are given as the source filed them. Unless noted, no stated cut-off is given here; in the data, active means inhibition above about 33%; inactive means the rest.
# What was measured:
# [1] = StAR promoter reporter inhibitors, counter-screen for LRH-1 inverse agonist project, cell-based, luminescence, high throughput (AID 651611; in the data active means inhibition above about 28%); conditions: StAR promoter luciferase reporter counterscreen, at 3.6 µM, stronger effect = higher value
# [2] = target: Nuclear receptor subfamily 5 group A member 2 (Homo sapiens) (UniProt O00482); experiment: LRH-1 (NR5A2) inverse agonists, retest, confirmation, cell-based, luminescence (AID 651613; in the data active means inhibition above about 42%;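 further: HEK293T cells co-transfected with LRH-1 and StAR promoter luciferase reporter; 0% = vehicle wells and 100% = parental cells lacking receptor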); conditions: cell-based LRH-1 luciferase reporter, inverse agonism; at 3.6 µM; stronger effect = higher value
# [3] = target: Steroidogenic factor 1 (Homo sapiens) (UniProt Q13285); experiment: SF1 (NR5A1) inverse agonists, counter-screen for LRH-1 inverse agonist project, cell-based, luminescence, high throughput (AID 651614; in the data active means inhibition above about 44%;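 further: cells cotransfected with StAR promoter reporter and SF1 expression vector; 0% = vehicle on cells with receptor and 100% = vehicle on cells lacking receptor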); conditions: cell-based SF1 luciferase reporter, at 3.6 µM, stronger effect = higher value
# [4] = VP16 transactivation reporter inhibitors, counter-screen for LRH-1 inverse agonist project, cell-based, luminescence, high throughput (AID 651615); conditions: Gal4-VP16 luciferase reporter cells, at 3.6 µM, stronger effect = higher value
# Steroidogenic factor 1 (Homo sapiens), sequence (Q13285 whole entry, looked up, the tested form may be a part): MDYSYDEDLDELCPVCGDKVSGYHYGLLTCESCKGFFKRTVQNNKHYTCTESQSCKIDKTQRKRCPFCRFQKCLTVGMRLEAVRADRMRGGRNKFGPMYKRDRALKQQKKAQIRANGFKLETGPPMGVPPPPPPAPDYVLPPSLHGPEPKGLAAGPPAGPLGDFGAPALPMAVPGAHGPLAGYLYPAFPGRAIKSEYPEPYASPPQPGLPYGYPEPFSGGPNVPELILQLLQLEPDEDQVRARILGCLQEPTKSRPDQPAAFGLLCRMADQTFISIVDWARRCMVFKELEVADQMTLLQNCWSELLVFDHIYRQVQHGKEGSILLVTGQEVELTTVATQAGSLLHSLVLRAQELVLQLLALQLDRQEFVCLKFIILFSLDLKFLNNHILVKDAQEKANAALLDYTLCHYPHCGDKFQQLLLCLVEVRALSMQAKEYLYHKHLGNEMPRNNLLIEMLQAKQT
# Nuclear receptor subfamily 5 group A member 2 (Homo sapiens), sequence (O00482 whole entry, looked up): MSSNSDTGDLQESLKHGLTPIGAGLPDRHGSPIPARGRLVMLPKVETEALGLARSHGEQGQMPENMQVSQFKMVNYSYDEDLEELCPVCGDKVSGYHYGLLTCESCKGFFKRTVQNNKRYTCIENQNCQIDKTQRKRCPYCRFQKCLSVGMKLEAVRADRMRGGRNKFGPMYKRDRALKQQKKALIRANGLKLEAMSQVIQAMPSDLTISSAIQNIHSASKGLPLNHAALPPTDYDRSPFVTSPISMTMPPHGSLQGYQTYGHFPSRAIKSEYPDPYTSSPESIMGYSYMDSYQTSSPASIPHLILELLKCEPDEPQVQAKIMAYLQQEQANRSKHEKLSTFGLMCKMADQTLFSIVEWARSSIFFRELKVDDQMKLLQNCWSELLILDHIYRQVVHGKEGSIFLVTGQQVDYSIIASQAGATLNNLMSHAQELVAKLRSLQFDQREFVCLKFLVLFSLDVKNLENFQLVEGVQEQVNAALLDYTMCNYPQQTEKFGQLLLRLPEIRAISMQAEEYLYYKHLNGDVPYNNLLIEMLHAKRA
SMILES,inhibition [1],inhibition [2],inhibition [3],inhibition [4]
COc1ccccc1-c1cc(NC=O)c2ncc(-c3ccc(S(C)(=O)=O)cc3)n2c1,31.8% (active),42.8% (active),46.9% (active),-33.2%
COCCNc1ncnc2c1ncn2[C@H]1CN(CCc2ccccc2)C[C@@H](CO)O1,9.96%,28.4%,24.9%,3.57%
O=C1CCCN2N=C(SCC(=O)Nc3ccc(Br)cc3)SC2=N1,-4.32%,49.1% (active),48.8% (active),-7.91%
On1ccccc1=S,86.8% (active),83.1% (active),82.3% (active),87.5% (active)
CC(=O)C(C(C)=O)c1c(Cl)c(O)c(O)c2c(C(=O)c3ccccc3)coc12,73.1% (active),100% (active),92.8% (active),90.2% (active)
CCC(=O)N1CCN(c2ccc(Cl)cc2NC(=O)c2ccc([N+](=O)[O-])o2)CC1,22.8%,64.7% (active),61.9% (active),4.86%
COC(=O)c1ccc(NC(=O)CSC2=NCCN2)cc1,-0.27%,54.5% (active),43.8% (active),4.09%
COc1ccccc1-n1c(SCC(=O)Nc2ccc(F)cc2)nc2c(c1=O)SCC2,10.4%,54.9% (active),55.9% (active),-9%
CC(=O)c1cccc(NC(=O)c2ccc([N+](=O)[O-])o2)c1,25%,61.7% (active),61.9% (active),-5.65%
COc1cc(-c2cnc3c(NC=O)cc(-c4cccc(NC(C)=O)c4)cn23)cc(OC)c1OC,62.9% (active),74.9% (active),71.5% (active),-23.8%
O=C(Nc1cc(C(F)(F)F)ccc1-n1cncn1)c1ccc([N+](=O)[O-])o1,22.2%,57.7% (active),49.1% (active),-15.7%
C/C(=N\NC(N)=S)C1(C)CCCCC1,20.6%,57.1% (active),53.3% (active),29.4%
CC(=O)N(/N=C/c1ccc([N+](=O)[O-])o1)c1nc2ccccc2c(=O)n1-c1ccccc1,19.4%,69% (active),55.2% (active),2.37%
C=CC(=O)Nc1ccc(Br)cc1,20.7%,41%,51.4% (active),-1.85%
CCN(CC)C(=O)CSc1nc2ccc(NC(=O)CSc3nccn3C)cc2s1,-37.7%,0.81%,7.59%,-9.75%
COc1ccc(-c2sc(C(=O)c3ccc(Cl)cc3Cl)cc2CC(=O)O)cc1,17.8%,42.2% (active),38%,-5.16%
Cc1ccc(C(=O)Nc2sc3c(c2C(=O)O)CCCCC3)o1,12.2%,34.3%,69.9% (active),45.4% (active)
CCOc1ccc(S(=O)(=O)Nc2nc3ccccc3nc2N2CCN(C)CC2)cc1,-10.8%,27.2%,24.1%,-4.2%
Cc1ccc2cccc(OCC(=O)NCCC3=CCCCC3)c2n1,8.76%,61.1% (active),58.1% (active),-3.55%
CC(=O)N1CCN(c2ccc(Oc3ccc([N+](=O)[O-])c(C(F)(F)F)c3)cc2)CC1,30.3% (active),68.3% (active),72.9% (active),57.5% (active)
Cc1ccc(CN2CCC[C@]3(N[C@H](c4ccc(C(F)(F)F)cc4)[C@@H]4C(=O)N(Cc5ccccc5)C(=O)[C@@H]43)C2=O)cc1,-2.71%,24.8%,28.4%,22%
CCCn1c(NC(=O)c2ccc([N+](=O)[O-])o2)nc2ccccc21,18.9%,51.3% (active),21.2%,-2.27%
COc1cccc(NC(=O)N(C)C[C@H]2Oc3cc(C#Cc4ccncc4)ccc3S(=O)(=O)N([C@H](C)CO)C[C@H]2C)c1,28% (active),50.6% (active),44.8% (active),-37%
COc1cc2c(cc1OC)C(C1C(=O)CC(C)CC1=O)N(C(=O)CCl)CC2 (stereo unspecified),19.1%,54.1% (active),58.5% (active),-19.1%
